This passage reports growth inhibition results from PubChem BioAssay (NCI).

A short description of assay [1]: NCI Yeast Anticancer Drug Screen. Data for the rad50 strain (AID 155).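 Note: 0% = growth of vehicle-only cultures of the same strain.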 The note with it: S. cerevisiae rad50 strain growth inhibition; at 50.0 µM; active compounds read high. An outline of the steps: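 A DNA repair-deficient yeast mutant serves as the test organism; compound-induced growth inhibition is calculated against vehicle-treated cells.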
Assay [2] is described as follows: NCI Yeast Anticancer Drug Screen. Data for the mec2-1 strain (AID 157). The note with it: S. cerevisiae mec2-1 strain, at 50.0 µM, active compounds read high. The method in brief: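 Test agents were screened against the mec2-1 yeast strain, with defined DNA repair or cell cycle alteration. Growth was scored as inhibition against vehicle-only controls.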
Assay [3] is described as follows: NCI Yeast Anticancer Drug Screen. Data for the sgs1 mgt1 strain (AID 161).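 Note: 0% = growth of cultures given vehicle only.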 The note with it: S. cerevisiae sgs1 mgt1 strain, at 50.0 µM, active compounds read high. An outline of the steps:
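Read-out: growth inhibition vs vehicle controls. Cells: mutant yeast strain deficient in DNA damage repair.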

Assay [4] in a line: NCI Yeast Anticancer Drug Screen. Data for the cln2 rad14 strain (AID 165).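 Note: 0% = growth equal to vehicle treated cultures.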 Conditions: S. cerevisiae cln2 rad14 strain, at 50.0 µM, active compounds read high. An outline of the steps: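 Growth of compound-exposed yeast (cln2 rad14 genotype) measured and expressed as inhibition relative to vehicle.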
The nature of assay [5]: NCI Yeast Anticancer Drug Screen. Data for the bub3 strain (AID 167). Conditions: S. cerevisiae bub3 mutant strain, at 50.0 µM, active compounds read high. An outline of the steps:
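Inhibition values come from growth of compound-treated mutant yeast normalised to vehicle-treated controls.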

Assay [6] is described as follows: NCI Yeast Anticancer Drug Screen. Data for the mlh1 rad18 strain (AID 175). Conditions: S. cerevisiae mlh1 rad18 strain growth inhibition; at 50.0 µM; active compounds read high. An outline of the steps:
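In this whole-cell yeast screen, a strain with altered DNA damage repair is challenged with compound, and its growth is measured against matched vehicle-treated controls.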

The panel holds about 79,000 compounds, 15% with a hit somewhere; the sample as a whole holds those more often. A number with no mark means an inactive call. Calls of active or inactive are those of the source. Cut-off read from the data, not from the text of the source: active = growth inhibition above about 70%; inactive = the rest.

For `Cc1ccc(N2C(=O)c3ccccc3NC2(C)CCl)cc1` (centres undefined), the growth inhibition is 4.55% in assay [1]; -9.25% in assay [2]; 10.9% in assay [3]; -3.7% in assay [4]; 33.1% in assay [5]; 1.3% in assay [6].
For `CC(=O)OC(C)c1cc2c(s1)C(=O)c1sccc1C2=O` (centres undefined), the growth inhibition was 88.6% (active) in assay [1]; 91% (active) in assay [2]; 88.8% (active) in assay [3]; 89% (active) in assay [4]; 89.3% (active) in assay [5]; 89.5% (active) in assay [6].
Consider `N#CC1=C(O)/C(=C\c2ccc(Cl)cc2)N=C1N`, for which the growth inhibition was -28.3% in assay [1]; -14.3% in assay [2]; -7.8% in assay [3]; -13.9% in assay [4]; -6.2% in assay [5]; -3.35% in assay [6].
Regarding `[O-][N+](O)=C1c2ccccc2-c2ccccc21`, the growth inhibition was 7.4% in assay [1]; 2.95% in assay [2]; 0.65% in assay [3]; -21.4% in assay [4]; 3.75% in assay [5]; 11.1% in assay [6].
On to `Cc1cc(Cc2cc(Cc3cc(C)cc(C(C)(C)C)c3O)c(C)cc2C)c(O)c(C(C)(C)C)c1`, for which the growth inhibition in assay [1] is 50.4%; in assay [2] it was 18.4%; in assay [3], 13.3%; in assay [4], -1.75%; in assay [5], -23.4%; in assay [6] it was 38.5%.
In the case of `COC(=O)c1cc(C(=CCC[C@H]2CC[C@@]3(C)C(CCC4C3CC[C@@]3(C)C4CC[C@@H]3C(C)CCCC(C)C)C2)c2cc(Cl)c(O)c(C(=O)OC)c2)cc(Cl)c1O` (some centres undefined), the growth inhibition in assay [1] was 0%; in assay [2] it was 4.1%; in assay [3], -10%; in assay [4], 6.6%; in assay [5], 5.15%; in assay [6] it was -18.4%.
`COC1(OC)C2(Cl)C(Cl)=C(Cl)C1(Cl)C1C=CC=CC12` (centres undefined): the growth inhibition is -19.9% in assay [1]; -14.2% in assay [2]; -14.3% in assay [3]; 5.55% in assay [4]; -18.6% in assay [5]; -35.3% in assay [6].
On to `CCC1OC(=O)C(CC)OC1=O` (centres undefined), for which the growth inhibition in assay [1] was -5.75%; in assay [2] it was -20.2%; in assay [3] it was -25.6%; in assay [4], -2.05%; in assay [5] it was -28.9%; in assay [6], -24.4%.
Take `C(=C\c1ccccc1)/Cn1nc(-c2ccccc2)nc1-c1cnccn1`: the growth inhibition in assay [1] is -33.1%; in assay [2], -24%; in assay [3], -47%; in assay [4] it was 10.2%; in assay [5], -39.4%; in assay [6], -29.1%.
For `N#CCCN(CCc1ccccn1)CN1C(=O)c2ccccc2C1=O`, the growth inhibition was 10% in assay [1]; -4.85% in assay [2]; -3.75% in assay [3]; -7.45% in assay [4]; 3.25% in assay [5]; -13.2% in assay [6].
With `CC(C)CSC(C)C`, the growth inhibition is -3.6% in assay [1]; -43.4% in assay [2]; -27.6% in assay [3]; -5.25% in assay [4]; -6.9% in assay [5]; -11.1% in assay [6].
For the compound `COC(=O)/C=C\C1(CC(C)C)N=C(c2ccccc2)OC1=O` (centres undefined), the growth inhibition was 14.9% in assay [1]; 25.1% in assay [2]; 15.8% in assay [3]; 11.2% in assay [4]; 36.1% in assay [5]; 26.8% in assay [6].
Take `Nc1ncnc2c1ccn2Cc1c(Cl)cccc1Cl`: the growth inhibition in assay [1] was 2.05%; in assay [2] it was -0.2%; in assay [3], 7.1%; in assay [4], -2.75%; in assay [5], 23.9%; in assay [6], 5.4%.
Take `CCOC(=O)C1=C(c2ccccc2)NC(c2ccccc2)=C(C(=O)OCC)c2c1c(=O)cc[nH]c2=O`: the growth inhibition was -19.6% in assay [1]; 1.45% in assay [2]; 18.1% in assay [3]; 18.2% in assay [4]; -9.9% in assay [5]; 2.35% in assay [6].
As for `OC1CCC2CCCCC2C1` (centres undefined), the growth inhibition in assay [1] was -7.3%; in assay [2], -16.9%; in assay [3] it was -15.4%; in assay [4], -25.1%; in assay [5] it was -1.95%; in assay [6], 2.85%.
For the compound `COS(=O)c1cc(Cl)cc(Cl)c1O` (centres undefined), the growth inhibition in assay [1] was -0.6%; in assay [2], 4.55%; in assay [3] it was -10.7%; in assay [4] it was -28.2%; in assay [5] it was -0.85%; in assay [6] it was 2.25%.
As to `CCOC(=O)/C=C(\Nc1ccc(C(c2ccccc2)(c2ccccc2)c2ccccc2)cc1)C(=O)OCC`, the growth inhibition in assay [1] is 38.2%; in assay [2] it was 9.9%; in assay [3], 32%; in assay [4], 20.2%; in assay [5], -7.3%; in assay [6], 27.1%.
For the compound `O=C(CC(=O)C1CCOC1=O)C(=O)Nc1cccc(Cl)c1` (centres undefined), the growth inhibition was -13.8% in assay [1]; -8.55% in assay [2]; 5.5% in assay [3]; -10.7% in assay [4]; -12% in assay [5]; 21.4% in assay [6].
For the compound `CCc1c(C)c(C#N)c(=S)n(C2OC(COC(C)=O)C(OC(C)=O)C(OC(C)=O)C2OC(C)=O)c1-c1ccccc1` (centres undefined), the growth inhibition is 2.55% in assay [1]; 13.1% in assay [2]; 37.6% in assay [3]; 8.25% in assay [4]; 11.1% in assay [5]; 13.6% in assay [6].
